The source of these data is PubChem BioAssay (EPA / NIEHS).

Records with an inconclusive call do not appear. Activity calls are given as the source filed them. Rule for the calls: active = hit-call score of the fitted dose curve at least 0.9, where 1 is the maximum; inconclusive = response in the unintended direction; inactive = score below 0.9.

Assay [1] deals with human AMP-activated Protein Kinase, alpha 1 (AMPKa1), PRKAA1 (gene 5562) (UniProt Q13131). Description: NVS_ENZ_hAMPKa1: NovaScreen (NVS) Enzymatic Assay for human AMP-activated Protein Kinase, alpha 1 (AMPKa1) (AID 2283130). Put shortly: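 Recombinant human AMPKα1 activity was measured cell-free by fluorescent substrate conversion with electrophoretic mobility-shift separation, 1 h after dosing. Duplicate single-point screening was at 25 uM; actives (≥30% inhibition) were retested in concentration-response up to 50 uM.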
Chain of human AMP-activated Protein Kinase, alpha 1 (AMPKa1), PRKAA1 (gene 5562) (Q13131 whole entry, looked up): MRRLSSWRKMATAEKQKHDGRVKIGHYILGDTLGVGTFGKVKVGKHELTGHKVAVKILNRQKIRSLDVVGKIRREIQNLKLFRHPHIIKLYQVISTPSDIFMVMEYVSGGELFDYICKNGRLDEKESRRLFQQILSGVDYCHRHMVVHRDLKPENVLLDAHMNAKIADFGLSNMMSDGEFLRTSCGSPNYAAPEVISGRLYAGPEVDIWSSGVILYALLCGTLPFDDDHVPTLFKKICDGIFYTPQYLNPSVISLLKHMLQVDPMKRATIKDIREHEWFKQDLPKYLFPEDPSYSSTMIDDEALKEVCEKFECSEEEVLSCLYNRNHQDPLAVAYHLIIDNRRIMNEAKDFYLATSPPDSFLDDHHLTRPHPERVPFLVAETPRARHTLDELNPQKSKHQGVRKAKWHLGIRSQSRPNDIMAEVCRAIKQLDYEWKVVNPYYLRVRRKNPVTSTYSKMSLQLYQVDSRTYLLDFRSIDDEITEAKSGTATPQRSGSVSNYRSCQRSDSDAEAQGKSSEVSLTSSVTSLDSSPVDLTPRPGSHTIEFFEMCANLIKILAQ

Assay [2] concerns the target Caspase-1 (Homo sapiens) (UniProt P29466). The assay is described as follows: NVS_ENZ_hCASP1: NovaScreen (NVS) Enzymatic Assay for human Caspase 1 (CASP1) (AID 2283132). The essentials: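 Cell-free enzymatic assay with E. coli-expressed recombinant protein; fluorescence intensity read 1 hour after dosing. Single-concentration duplicate screen at 25 uM, then concentration-response up to 50 uM; activity fitted relative to DMSO, loss of signal meaning inhibition.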

Assay [3] concerns the target human Caspase 2 (CASP2), CASP2 (gene 835) (UniProt P42575). Description: NVS_ENZ_hCASP2: NovaScreen (NVS) Enzymatic Assay for human Caspase 2 (CASP2) (AID 2283135). Put shortly: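 E. coli-expressed enzyme in a cell-free protease assay, fluorescence read 1 h after dosing. Compounds at 25 uM in duplicate, with concentration-response up to 50 uM for hits; loss of signal against DMSO baseline.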

Assay [4] addresses Caspase-3 (Homo sapiens) (UniProt P42574). Description: NVS_ENZ_hCASP3: NovaScreen (NVS) Enzymatic Assay for human Caspase 3 (CASP3) (AID 2283139). The essentials:
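Recombinant human caspase-3 from E. coli with a fluorogenic substrate, read by fluorescence 1 h after dosing. Primary screen in duplicate at 25 uM. Actives (for example ≥30% inhibition) rerun as concentration-response up to 50 uM.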

Chain of Caspase-3 (Homo sapiens) (P42574 whole entry, looked up): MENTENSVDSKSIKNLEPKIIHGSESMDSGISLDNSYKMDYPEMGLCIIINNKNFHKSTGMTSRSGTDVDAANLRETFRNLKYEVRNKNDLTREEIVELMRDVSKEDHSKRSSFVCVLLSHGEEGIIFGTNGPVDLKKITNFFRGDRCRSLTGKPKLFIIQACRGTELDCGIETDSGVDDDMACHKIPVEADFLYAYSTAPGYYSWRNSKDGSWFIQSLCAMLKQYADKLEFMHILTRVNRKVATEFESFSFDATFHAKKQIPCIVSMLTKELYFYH
Chain of Caspase-1 (Homo sapiens) (P29466 whole entry, looked up): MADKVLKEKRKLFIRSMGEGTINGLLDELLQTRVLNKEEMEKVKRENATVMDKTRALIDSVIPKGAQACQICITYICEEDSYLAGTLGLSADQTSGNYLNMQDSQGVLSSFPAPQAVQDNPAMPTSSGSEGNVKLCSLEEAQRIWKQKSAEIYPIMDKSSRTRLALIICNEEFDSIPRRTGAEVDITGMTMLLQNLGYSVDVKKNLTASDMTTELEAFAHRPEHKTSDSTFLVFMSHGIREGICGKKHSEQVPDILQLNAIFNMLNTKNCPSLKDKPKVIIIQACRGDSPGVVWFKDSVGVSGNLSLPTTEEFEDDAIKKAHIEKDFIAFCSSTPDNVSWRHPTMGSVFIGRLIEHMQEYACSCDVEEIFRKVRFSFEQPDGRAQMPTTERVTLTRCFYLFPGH
Chain of human Caspase 2 (CASP2), CASP2 (gene 835) (P42575 whole entry, looked up): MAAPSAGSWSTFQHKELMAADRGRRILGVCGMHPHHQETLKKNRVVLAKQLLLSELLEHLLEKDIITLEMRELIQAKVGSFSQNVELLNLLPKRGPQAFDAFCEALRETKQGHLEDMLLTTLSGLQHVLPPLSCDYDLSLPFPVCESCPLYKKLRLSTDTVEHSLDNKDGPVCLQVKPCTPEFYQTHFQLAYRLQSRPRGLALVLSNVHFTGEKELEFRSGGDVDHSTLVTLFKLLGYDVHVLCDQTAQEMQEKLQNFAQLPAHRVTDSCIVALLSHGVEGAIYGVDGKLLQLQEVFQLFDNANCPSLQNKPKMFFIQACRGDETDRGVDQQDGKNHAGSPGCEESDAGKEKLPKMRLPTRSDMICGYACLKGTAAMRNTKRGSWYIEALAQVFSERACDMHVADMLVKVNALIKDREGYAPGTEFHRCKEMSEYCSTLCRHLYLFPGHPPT

Consider `CO/C=C(/C(=O)OC)c1ccccc1Oc1cc(Oc2ccccc2C#N)ncn1`, for which the call in assay [1] was inactive. Regarding `CNC(=S)S`, the result in assay [2] and in assay [3] was inactive. For `C#CCOS(=O)OC1CCCCC1Oc1ccc(C(C)(C)C)cc1` (stereo not given), in assay [4], the compound was classed as inactive. On to `CC(Oc1ccc(Cl)cc1Cl)C(=O)O` (stereo not given), for which, in assay [4], the compound was classed as inactive.
